Only some compounds are listed: those with a hit (about 1.3% of all), similar ones and a draw of the others.
Glioma ERSR ind – qHTS for Inducers of the Endoplasmic Reticulum Stress Response (ERSR) in Human Glioma: qHTS | U87-MG GRP78 promoter luciferase reporter, 16 h | Potency, µM, actives largely listed as activators | actives 0.02% (n = 420,000) | AID 602332, 2012; also: series mostly up to about 76 µM; nearly all actives have a fitted effect of over 35% in size
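Stably transfected U87-MG human glioma cells carrying a GRP78-based luminescent sensor were seeded at 1000 cells/well, pin-dosed with compounds and incubated 16 h. Luciferase reagent was then added, and end-point luminescence was read after 10 min at room temperature.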
Pin1 inhibitor – qHTS Assay to Find Inhibitors of Pin1; AID 504891, 2011; Potency, µM (highest dose often 115 µM), hits mostly inhibitors; actives 0.009% (n = 390,000); Pin1 FP peptide displacement, HiFluor488, 10 min; active = well fitted inhibition curve with a large enough effect in the polarisation, with a control signal flat, not every such curve was filed as active; inconclusive = small, poorly fitted or top-dose-only effect, or effect the other way, or a change in a side signal; inactive = no such curve, though single readings can be large or run the other way; the % refers to the polarisation
FEN1 inhibitor – qHTS Assay for the Inhibitors of Human Flap endonuclease 1 (FEN1) | Recombinant FEN1 flap cleavage, fluorescence, 15 min | AID 588795, 2011 | actives 0.35% (n = 390,000) | Potency, µM (titrated, usually from 114 µM), most hits filed as inhibitors | P39748; also: nearly all actives have a fitted effect of over 65% in size
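FEN1 at 10 nM preincubated with compounds 15 min at room temperature, then flap DNA substrate added at 50 nM final. Signal read at 0 and 15 min; concentration-response fitted with four-parameter Hill equation.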
WRN helicase inh – qHTS for Inhibitors of WRN Helicase; Potency, µM (series often up to 114 µM), most hits filed as inhibitors; WRN helicase unwinding, fluorescent forked duplex, kinetic; Bifunctional 3'-5' exonuclease/ATP-dependent helicase WRN (Homo sapiens), Q14191; actives 0.46% (n = 360,000); also: nearly all actives have a fitted effect of over 55% in size
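Kinetic red-fluorescence monitoring (525/598 nm) tracks WRN helicase activity after 100 nM fluorophore-quencher forked duplex and 2 mM ATP are added to 20 nM enzyme pretreated 15 min at room temperature with compound.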
PI5P4Ka inh – qHTS for Inhibitors of phosphatidylinositol 5-phosphate 4-kinase (PI5P4K). max response, %. actives 1.2% (n = 330,000). PI5P4Kalpha enzyme, ADP-Glo luminescence, 60 min; stronger effect = lower value. Phosphatidylinositol 5-phosphate 4-kinase type-2 alpha (Homo sapiens), P48426; active = max response of -50% or lower; inconclusive = between -30% and -50%; inactive = -30% or higher; also: value at the top dose of about 77 µM
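Luminescence from ADP-Glo served as readout of PI5P4Kalpha activity in a qHTS format. Reaction: enzyme, substrate, compound, ATP at 5 microM final, 60 min at RT.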
PGK inhibitor – qHTS Assay to Find Inhibitors of Phosphoglycerate Kinase | Phosphoglycerate kinase, glycosomal (Trypanosoma brucei brucei), P07378 | PGK/GAPDH coupled, Kinase-Glo luminescence, 60 min | Potency, µM (highest dose often 57.5 µM), actives largely listed as inhibitors | actives 0.043% (n = 380,000) | AID 602233, 2012; also: nearly all actives have a fitted effect of over 60% in size
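Luminescent ATP detection (Kinase-Glo Plus) follows a 60-minute room-temperature incubation, with wells lacking PGK as controls. Buffer: 100 mM TEA (pH 7.6), 5 mM MgCl2, 0.01% Tween-20. Coupling enzyme GAPDH (100 nM final) supplies unstable 1,3-BPG in-well.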
Of the large screens only hits and unclear results are named; the others gave an inactive call. Unless noted, calls follow the shape of the dose curve; as a rule, active = well fitted curve in the direction sought with a large enough effect; inconclusive = small, poorly fitted or top-dose-only effect, or another doubt; inactive = no such curve, though single readings can be large; an effect the other way counts as inactive or inconclusive.

Cc1ccc(C2C(C(=O)c3ccco3)=C(O)C(=O)N2c2nnc(C)s2)cc1 (stereo not given)	Pin1 inhibitor inconclusive (no result: PI5P4Ka inh)
CCCc1[nH][nH]c(=O)c1C(c1ccccc1)C(C#N)C#N (stereo not given)	PI5P4Ka inh -50
O=C(CSc1nnc(-c2ccccc2)o1)c1nnc(-c2ccccc2)o1	PI5P4Ka inh -53
CC1(C)C(=O)Nc2ccccc2N1C(=O)COC(=O)c1cccc(O)c1	PI5P4Ka inh inconclusive
CC1Cc2ccccc2N1C(=O)COC(=O)c1ccc([N+](=O)[O-])o1 (stereo not given)	FEN1 inhibitor 28µM
CCC(=O)Nc1ccc(C(=O)COC(=O)c2nc3nccc(C)n3n2)cc1	Pin1 inhibitor inconclusive, FEN1 inhibitor inconclusive, WRN helicase inh inconclusive, PI5P4Ka inh -90, PGK inhibitor inconclusive
COc1ccc(OC)c(N=c2ssnc2Cl)c1	WRN helicase inh 56.2µM, PI5P4Ka inh -64.5
O=C(/C=C/c1ccco1)N(c1ccccn1)c1ccccn1	Pin1 inhibitor inconclusive, FEN1 inhibitor inconclusive, WRN helicase inh 50µM, PI5P4Ka inh inconclusive, PGK inhibitor inconclusive
CC(=O)c1ccc(N2C(=O)C3C(C2=O)C(C(=O)c2ccc(Cl)cc2)N2CCCC32)cc1 (stereo not given)	Pin1 inhibitor inconclusive, PI5P4Ka inh -54
COC(=O)c1cc(CNC(=O)c2cccc(C)c2)cc(NC(=O)c2ccncc2)c1	none (no result: Pin1 inhibitor, FEN1 inhibitor, WRN helicase inh, PI5P4Ka inh, PGK inhibitor)
Cc1c(C(=O)OCc2ccccc2)[nH]c2c1C(=O)CC(c1ccco1)C2 (stereo not given)	FEN1 inhibitor inconclusive, WRN helicase inh 50µM, PI5P4Ka inh -51, PGK inhibitor inconclusive
CC(OC(=O)CSc1ccc([N+](=O)[O-])cc1)C(=O)NCc1ccccc1 (stereo not given)	WRN helicase inh 50µM, PI5P4Ka inh inconclusive
CCSc1nnc(NC(=O)C2Cc3ccccc3CN2C(=O)c2ccco2)s1 (stereo not given)	WRN helicase inh inconclusive, PI5P4Ka inh -51.6
Cc1ccc(C)c(NC(=O)CN(CCc2ccccc2)S(=O)(=O)c2ccccc2)c1	Pin1 inhibitor inconclusive, FEN1 inhibitor 89µM (no result: WRN helicase inh, PI5P4Ka inh)
Cc1[nH]c2ccccc2c1/C=C/c1c(C)[nH]c2ccccc12	none (no result: Pin1 inhibitor, WRN helicase inh, PI5P4Ka inh, PGK inhibitor)
CSc1ccc(C=NNc2ccc(S(=O)(=O)Nc3ccccc3C(=O)O)cc2[N+](=O)[O-])cc1	WRN helicase inh inconclusive, PI5P4Ka inh -53, PGK inhibitor inconclusive (no result: Pin1 inhibitor)
C#CCOCCOCCOCCNc1nc(N2CCN(C(=O)CCCCCCCCCCNC(=O)[C@@H](CCC(=O)O)n3cc(CCCCCN)nn3)CC2)nc(N2CCN(C(=O)CCCCCCCCCCNC(=O)[C@H](CO)n3cc(CCCSC)nn3)CC2)n1	none
O=[N+]([O-])c1cc(CN2CCOCC2)c2cccnc2c1O	Pin1 inhibitor inconclusive, FEN1 inhibitor 28µM, PI5P4Ka inh -73
C=CCn1c(SCC(=O)Nc2ccc(F)cc2)nc2cc(C(=O)O)ccc2c1=O	PI5P4Ka inh -51
Cc1ccc(-c2nc3ncccc3o2)cc1NC(=O)c1ccc([N+](=O)[O-])o1	none
O=C(Cn1cc(CNCc2ccccc2)nn1)Nc1cc(C(F)(F)F)ccc1Cl	none (no result: Glioma ERSR ind, FEN1 inhibitor, WRN helicase inh, PI5P4Ka inh, PGK inhibitor)
Cc1ccc(Cl)cc1N1CCN(C(=O)Cc2c(C(=O)O)[nH]c3ccc(Cl)cc23)CC1	Glioma ERSR ind 32µM (no result: Pin1 inhibitor)
O=C1c2ccccc2C(=O)N1c1cnc2ccccc2c1	none (no result: Glioma ERSR ind, FEN1 inhibitor, WRN helicase inh, PI5P4Ka inh, PGK inhibitor)
CCOC(=O)c1c(C)oc2c1c(CN1CCN(CCO)CC1)c(O)c1ccccc12	Pin1 inhibitor inconclusive, WRN helicase inh inconclusive, PI5P4Ka inh -98
CC/C=C(/C(=O)N[C@@H]1C(=O)N2C(C(=O)OCOC(=O)C(C)(C)C)=C(COC(N)=O)CS[C@H]12)c1csc(N)n1	none (no result: Pin1 inhibitor, FEN1 inhibitor, WRN helicase inh, PI5P4Ka inh, PGK inhibitor)

Bioassay records (PubChem BioAssay)
